Publication PMC11102866, “Nucleosome-bound NR5A2 structure reveals pioneer factor mechanism by DNA minor groove anchor competition”

B1: 69 (nucleosome)
DNA 1: ATCCTGGAGAATCCCGGTGCCGAGGCCGCTCAATTGGTCGTAGACAGCTCTAGCACCGCTTAAACGCACGTTCAAGGCCACCCCCGCGTTTTAACCGCCAAGGGGATTACTCCCTAGTCTCCAGGCACGTGTCAGATATATACATCCTGTGAT
DNA 2: ATCACAGGATGTATATATCTGACACGTGCCTGGAGACTAGGGAGTAATCCCCTTGGCGGTTAAAACGCGGGGGTGGCCTTGAACGTGCGTTTAAGCGGTGCTAGAGCTGTCTACGACCAATTGAGCGGCCTCGGCACCGGGATTCTCCAGGAT
modifications: reconstituted with mouse histones H2A, H2B, H3.3 and H4
B2: 70 (nucleosome)
DNA 1: ATCCTGGAGAATCCCGGTGCCGAGGCCGCTCAATTGGTCGTAGACAGCTCTAGCACCGCTTAAACGCACGTATCAAGGCCACCCCGCGTTTTAACCGCCAAGGGGATTACTCCCTAGTCTCCAGGCACGTGTCAGATATATACATCCTGTGAT
DNA 2: ATCACAGGATGTATATATCTGACACGTGCCTGGAGACTAGGGAGTAATCCCCTTGGCGGTTAAAACGCGGGGTGGCCTTGATACGTGCGTTTAAGCGGTGCTAGAGCTGTCTACGACCAATTGAGCGGCCTCGGCACCGGGATTCTCCAGGAT
modifications: reconstituted with mouse histones H2A, H2B, H3.3 and H4
B3: 74 (nucleosome)
DNA 1: ATCCTGGAGAATCCCGGTGCCGAGGCCGCTCAATTGGTCGTAGACAGCTCTAGCACCGCTTAAACGCACGTACGCGTCAAGGCCAGCGTTTTAACCGCCAAGGGGATTACTCCCTAGTCTCCAGGCACGTGTCAGATATATACATCCTGTGAT
DNA 2: ATCACAGGATGTATATATCTGACACGTGCCTGGAGACTAGGGAGTAATCCCCTTGGCGGTTAAAACGCTGGCCTTGACGCGTACGTGCGTTTAAGCGGTGCTAGAGCTGTCTACGACCAATTGAGCGGCCTCGGCACCGGGATTCTCCAGGAT
modifications: reconstituted with mouse histones H2A, H2B, H3.3 and H4
B4: 75 (nucleosome)
DNA 1: ATCCTGGAGAATCCCGGTGCCGAGGCCGCTCAATTGGTCGTAGACAGCTCTAGCACCGCTTAAACGCACGTACGCGCTCAAGGCCACGTTTTAACCGCCAAGGGGATTACTCCCTAGTCTCCAGGCACGTGTCAGATATATACATCCTGTGAT
DNA 2: ATCACAGGATGTATATATCTGACACGTGCCTGGAGACTAGGGAGTAATCCCCTTGGCGGTTAAAACGTGGCCTTGAGCGCGTACGTGCGTTTAAGCGGTGCTAGAGCTGTCTACGACCAATTGAGCGGCCTCGGCACCGGGATTCTCCAGGAT
modifications: reconstituted with mouse histones H2A, H2B, H3.3 and H4
B5: 9 (nucleosome)
DNA 1: ATCCTGGAGAATCAAGGCCACGAGGCCGCTCAATTGGTCGTAGACAGCTCTAGCACCGCTTAAACGCACGTACGCGCTGTCCCCCGCGTTTTAACCGCCAAGGGGATTACTCCCTAGTCTCCAGGCACGTGTCAGATATATACATCCTGTGAT
DNA 2: ATCACAGGATGTATATATCTGACACGTGCCTGGAGACTAGGGAGTAATCCCCTTGGCGGTTAAAACGCGGGGGACAGCGCGTACGTGCGTTTAAGCGGTGCTAGAGCTGTCTACGACCAATTGAGCGGCCTCGTGGCCTTGATTCTCCAGGAT
modifications: reconstituted with mouse histones H2A, H2B, H3.3 and H4
B6: 78 (nucleosome)
DNA 1: ATCCTGGAGAATCCCGGTGCCGAGGCCGCTCAATTGGTCGTAGACAGCTCTAGCACCGCTTAAACGCACGTACGCGCTGTTCAAGGCCATTTAACCGCCAAGGGGATTACTCCCTAGTCTCCAGGCACGTGTCAGATATATACATCCTGTGAT
DNA 2: ATCACAGGATGTATATATCTGACACGTGCCTGGAGACTAGGGAGTAATCCCCTTGGCGGTTAAATGGCCTTGAACAGCGCGTACGTGCGTTTAAGCGGTGCTAGAGCTGTCTACGACCAATTGAGCGGCCTCGGCACCGGGATTCTCCAGGAT
modifications: reconstituted with mouse histones H2A, H2B, H3.3 and H4
B7: 80 (nucleosome)
DNA 1: ATCCTGGAGAATCCCGGTGCCGAGGCCGCTCAATTGGTCGTAGACAGCTCTAGCACCGCTTAAACGCACGTACGCGCTGTCCTCAAGGCCATAACCGCCAAGGGGATTACTCCCTAGTCTCCAGGCACGTGTCAGATATATACATCCTGTGAT
DNA 2: ATCACAGGATGTATATATCTGACACGTGCCTGGAGACTAGGGAGTAATCCCCTTGGCGGTTATGGCCTTGAGGACAGCGCGTACGTGCGTTTAAGCGGTGCTAGAGCTGTCTACGACCAATTGAGCGGCCTCGGCACCGGGATTCTCCAGGAT
modifications: reconstituted with mouse histones H2A, H2B, H3.3 and H4
B8: 79 (nucleosome)
DNA 1: ATCCTGGAGAATCCCGGTGCCGAGGCCGCTCAATTGGTCGTAGACAGCTCTAGCACCGCTTAAACGCACGTACGCGCTGTCTCAAGGCCATTAACCGCCAAGGGGATTACTCCCTAGTCTCCAGGCACGTGTCAGATATATACATCCTGTGAT
DNA 2: ATCACAGGATGTATATATCTGACACGTGCCTGGAGACTAGGGAGTAATCCCCTTGGCGGTTAATGGCCTTGAGACAGCGCGTACGTGCGTTTAAGCGGTGCTAGAGCTGTCTACGACCAATTGAGCGGCCTCGGCACCGGGATTCTCCAGGAT
modifications: reconstituted with mouse histones H2A, H2B, H3.3 and H4
B9: 76 (nucleosome)
DNA 1: ATCCTGGAGAATCCCGGTGCCGAGGCCGCTCAATTGGTCGTAGACAGCTCTAGCACCGCTTAAACGCACGTACGCGCTTCAAGGCCAGTTTTAACCGCCAAGGGGATTACTCCCTAGTCTCCAGGCACGTGTCAGATATATACATCCTGTGAT
DNA 2: ATCACAGGATGTATATATCTGACACGTGCCTGGAGACTAGGGAGTAATCCCCTTGGCGGTTAAAACTGGCCTTGAAGCGCGTACGTGCGTTTAAGCGGTGCTAGAGCTGTCTACGACCAATTGAGCGGCCTCGGCACCGGGATTCTCCAGGAT
modifications: reconstituted with mouse histones H2A, H2B, H3.3 and H4
B10: 77 (nucleosome)
DNA 1: ATCCTGGAGAATCCCGGTGCCGAGGCCGCTCAATTGGTCGTAGACAGCTCTAGCACCGCTTAAACGCACGTACGCGCTGTCAAGGCCATTTTAACCGCCAAGGGGATTACTCCCTAGTCTCCAGGCACGTGTCAGATATATACATCCTGTGAT
DNA 2: ATCACAGGATGTATATATCTGACACGTGCCTGGAGACTAGGGAGTAATCCCCTTGGCGGTTAAAATGGCCTTGACAGCGCGTACGTGCGTTTAAGCGGTGCTAGAGCTGTCTACGACCAATTGAGCGGCCTCGGCACCGGGATTCTCCAGGAT
modifications: reconstituted with mouse histones H2A, H2B, H3.3 and H4
B11: 67 (nucleosome)
DNA 1: ATCCTGGAGAATCCCGGTGCCGAGGCCGCTCAATTGGTCGTAGACAGCTCTAGCACCGCTTAAACGCACTCAAGGCCAGTCCCCCGCGTTTTAACCGCCAAGGGGATTACTCCCTAGTCTCCAGGCACGTGTCAGATATATACATCCTGTGAT
DNA 2: ATCACAGGATGTATATATCTGACACGTGCCTGGAGACTAGGGAGTAATCCCCTTGGCGGTTAAAACGCGGGGGACTGGCCTTGAGTGCGTTTAAGCGGTGCTAGAGCTGTCTACGACCAATTGAGCGGCCTCGGCACCGGGATTCTCCAGGAT
modifications: reconstituted with mouse histones H2A, H2B, H3.3 and H4
B12: 71 (nucleosome)
DNA 1: ATCCTGGAGAATCCCGGTGCCGAGGCCGCTCAATTGGTCGTAGACAGCTCTAGCACCGCTTAAACGCACGTACTCAAGGCCACCCGCGTTTTAACCGCCAAGGGGATTACTCCCTAGTCTCCAGGCACGTGTCAGATATATACATCCTGTGAT
DNA 2: ATCACAGGATGTATATATCTGACACGTGCCTGGAGACTAGGGAGTAATCCCCTTGGCGGTTAAAACGCGGGTGGCCTTGAGTACGTGCGTTTAAGCGGTGCTAGAGCTGTCTACGACCAATTGAGCGGCCTCGGCACCGGGATTCTCCAGGAT
modifications: reconstituted with mouse histones H2A, H2B, H3.3 and H4
B13: 73 (nucleosome)
DNA 1: ATCCTGGAGAATCCCGGTGCCGAGGCCGCTCAATTGGTCGTAGACAGCTCTAGCACCGCTTAAACGCACGTACGCTCAAGGCCACGCGTTTTAACCGCCAAGGGGATTACTCCCTAGTCTCCAGGCACGTGTCAGATATATACATCCTGTGAT
DNA 2: ATCACAGGATGTATATATCTGACACGTGCCTGGAGACTAGGGAGTAATCCCCTTGGCGGTTAAAACGCGTGGCCTTGAGCGTACGTGCGTTTAAGCGGTGCTAGAGCTGTCTACGACCAATTGAGCGGCCTCGGCACCGGGATTCTCCAGGAT
modifications: reconstituted with mouse histones H2A, H2B, H3.3 and H4
B14: 72 (nucleosome)
DNA 1: ATCCTGGAGAATCCCGGTGCCGAGGCCGCTCAATTGGTCGTAGACAGCTCTAGCACCGCTTAAACGCACGTACGTCAAGGCCACCGCGTTTTAACCGCCAAGGGGATTACTCCCTAGTCTCCAGGCACGTGTCAGATATATACATCCTGTGAT
DNA 2: ATCACAGGATGTATATATCTGACACGTGCCTGGAGACTAGGGAGTAATCCCCTTGGCGGTTAAAACGCGGTGGCCTTGACGTACGTGCGTTTAAGCGGTGCTAGAGCTGTCTACGACCAATTGAGCGGCCTCGGCACCGGGATTCTCCAGGAT
modifications: reconstituted with mouse histones H2A, H2B, H3.3 and H4
B15: 68 (nucleosome)
DNA 1: ATCCTGGAGAATCCCGGTGCCGAGGCCGCTCAATTGGTCGTAGACAGCTCTAGCACCGCTTAAACGCACGTCAAGGCCATCCCCCGCGTTTTAACCGCCAAGGGGATTACTCCCTAGTCTCCAGGCACGTGTCAGATATATACATCCTGTGAT
DNA 2: ATCACAGGATGTATATATCTGACACGTGCCTGGAGACTAGGGAGTAATCCCCTTGGCGGTTAAAACGCGGGGGATGGCCTTGACGTGCGTTTAAGCGGTGCTAGAGCTGTCTACGACCAATTGAGCGGCCTCGGCACCGGGATTCTCCAGGAT
modifications: reconstituted with mouse histones H2A, H2B, H3.3 and H4

Target: NR5A2 wild type;histone octamer (Homo sapiens;, UniProt O00482;C0HKE1;Q6ZWY9;P84244;P62806 1-541;2-130;2-126;2-136;2-103, |)
Assay: SeEN-seq (EMSA of nucleosome library followed by sequencing); 0.8 uM human NR5A2; 20 mM Tris-HCl pH 7.5, 120 mM NaCl, 1 mM MgCl2, 10 uM ZnCl2, 1 mM DTT, 100 ug/ml BSA, room temperature, 30 min; 0.1 uM nucleosome library; high values mean tight binding

In order of rising binding signal:
1. B15  0.625 log2 enrichment (bound/unbound, relative to Widom 601)
2. B7  0.765 log2 enrichment (bound/unbound, relative to Widom 601)
3. B1  0.77 log2 enrichment (bound/unbound, relative to Widom 601)
4. B11  0.806 log2 enrichment (bound/unbound, relative to Widom 601)
5. B14  1 log2 enrichment (bound/unbound, relative to Widom 601)
6. B12  1.13 log2 enrichment (bound/unbound, relative to Widom 601)
7. B3  1.21 log2 enrichment (bound/unbound, relative to Widom 601)
8. B2  1.27 log2 enrichment (bound/unbound, relative to Widom 601)
9. B13  1.28 log2 enrichment (bound/unbound, relative to Widom 601)
10. B4  1.29 log2 enrichment (bound/unbound, relative to Widom 601)
11. B8  1.33 log2 enrichment (bound/unbound, relative to Widom 601)
12. B10  1.48 log2 enrichment (bound/unbound, relative to Widom 601)
13. B6  1.77 log2 enrichment (bound/unbound, relative to Widom 601)
14. B9  1.83 log2 enrichment (bound/unbound, relative to Widom 601)
15. B5  3.63 log2 enrichment (bound/unbound, relative to Widom 601)

Target: mouse Nr5a2 wild type;histone octamer (Mus musculus;, UniProt P45448;C0HKE1;Q6ZWY9;P84244;P62806 1-560;2-130;2-126;2-136;2-103, |)
Assay: SeEN-seq (EMSA of nucleosome library followed by sequencing); 1.2 uM mouse Nr5a2; 20 mM Tris-HCl pH 7.5, 120 mM NaCl, 1 mM MgCl2, 10 uM ZnCl2, 1 mM DTT, 100 ug/ml BSA, room temperature, 30 min; 0.1 uM nucleosome library; high values mean tight binding

In order of falling binding signal:
1. B5  3.37 log2 enrichment (bound/unbound, relative to Widom 601)
2. B9  2.16 log2 enrichment (bound/unbound, relative to Widom 601)
3. B6  2.13 log2 enrichment (bound/unbound, relative to Widom 601)
4. B10  1.71 log2 enrichment (bound/unbound, relative to Widom 601)
5. B2  1.51 log2 enrichment (bound/unbound, relative to Widom 601)
6. B13  1.51 log2 enrichment (bound/unbound, relative to Widom 601)
7. B12  1.45 log2 enrichment (bound/unbound, relative to Widom 601)
8. B3  1.39 log2 enrichment (bound/unbound, relative to Widom 601)
9. B4  1.36 log2 enrichment (bound/unbound, relative to Widom 601)
10. B8  1.29 log2 enrichment (bound/unbound, relative to Widom 601)
11. B14  1.27 log2 enrichment (bound/unbound, relative to Widom 601)
12. B11  0.96 log2 enrichment (bound/unbound, relative to Widom 601)
13. B7  0.924 log2 enrichment (bound/unbound, relative to Widom 601)
14. B1  0.872 log2 enrichment (bound/unbound, relative to Widom 601)
15. B15  0.543 log2 enrichment (bound/unbound, relative to Widom 601)
